Source: PubChem BioAssay (NCI)
This is part of a sample that, as a whole, favours compounds with a hit. Of some 83,000 tested, about 20% had one in any assay.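 Assay: single dose, 48 h. Readout: percent growth (0 = no net growth; negative = cell death). Active: <10.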 Values without a mark were called inactive. Activity calls are given as the source filed them.

Assays:
Assay in all cases: NCI-60 one-dose screen, 48 h (100 = growth as untreated, 0 = no growth, -100 = all killed)
Settings in all cases: 10 µM
[1] = tested on: K-562 leukemia
[2] = tested on: MDA-MB-231 breast
[3] = tested on: RXF 393 renal
[4] = tested on: SF-268 CNS
[5] = tested on: SF-295 CNS
[6] = tested on: SF-539 CNS
[7] = tested on: UACC-257 melanoma
[8] = tested on: M14 melanoma
[9] = tested on: HCT-15 colon
[10] = tested on: HT29 colon
[11] = tested on: SNB-75 CNS
[12] = tested on: SNB-19 CNS
[13] = tested on: U251 CNS
[14] = tested on: PC-3 prostate
[15] = tested on: SK-MEL-5 melanoma
[16] = tested on: UACC-62 melanoma
[17] = tested on: LOX IMVI melanoma
[18] = tested on: SK-MEL-28 melanoma
[19] = tested on: SK-MEL-2 melanoma

SMILES	growth [1]	growth [2]	growth [3]	growth [4]	growth [5]	growth [6]	growth [7]	growth [8]	growth [9]	growth [10]	growth [11]	growth [12] [%]	growth [13]	growth [14]	growth [15]	growth [16]	growth [17]	growth [18]	growth [19]
COc1ccc2c(c1)C(=O)c1c-2c(OCCN(C)C)nc2cc(OC)c(OC)cc12	62%	72.3%	70.4%	41%	21.5%	71.9%	103%	88.8%	76.8%	30.1%	51.7%	57.1	50.5%	69.2%	89.7%	83.1%	-36.6% (active)	112%	54.3%
COc1ccc(/C=C/C(=O)Nc2ccc(-c3nc4ccc(OC)cc4s3)cc2)cc1	95.7%	111%	112%	116%	106%	102%	111%	106%	111%	110%	102%	105	109%	101%	104%	108%	92.3%	111%	105%
O=C(O)c1ccc(Cl)cc1Nc1ccc(F)cc1	75.4%	70.4%	92.7%	62.4%	73%	93.8%	97.6%	77.6%	53.7%	101%	83.6%	87.1	52.3%	83.9%	102%	92.4%	43.1%	86.2%	93.4%
COc1cc(/C=C2\CCCC3=C2N=C2SC=NN2C3c2cc(OC)c(OC)c(OC)c2)cc(OC)c1OC (centres undefined)	8.28% (active)	2.06% (active)	21.7%	22.9%	21.4%	5.9% (active)	34.3%	9.84% (active)	6.59% (active)	3.26% (active)	19.7%	46.4	8.08% (active)	66.4%	16.3%	-51.7% (active)	-36.9% (active)	42.5%	89.3%
O=[N+]([O-])c1cccc(N=Cc2ccc3c(c2)OCO3)c1	100%	130%	118%	114%	102%	115%	102%	97.7%	122%	105%	96.7%	130	97.1%	106%	111%	105%	91.4%	117%	98.1%
C=C(C(=O)c1ccccc1)C(NC(C)(C)C)c1ccccc1 (centres undefined)	4.27% (active)	-11.3% (active)	-56.1% (active)	7.85% (active)	110%	-24.1% (active)	-15.3% (active)	-33.6% (active)	-48.7% (active)	-26.1% (active)	53.6%	80.8	4.4% (active)	5.45% (active)	-25.6% (active)	–	-82.2% (active)	9.1% (active)	-13.9% (active)
FC(F)(F)c1ccc2nc(-c3nc(-c4ccccc4)n4ccccc34)[nH]c2c1	82.7%	22.1%	94.4%	49.1%	104%	35.1%	81.7%	96%	60.4%	14.7%	66.9%	116	59.5%	39.6%	84.1%	103%	20.6%	98.4%	81.6%
c1ccc2c(c1)oc1c3cccnc3ccc21	95.8%	87.7%	94.4%	98.3%	105%	88.1%	101%	100%	95.1%	95.8%	70.1%	95.3	–	79.3%	96.7%	92.8%	87.1%	92.7%	96.9%
N=C1c2nc3n(c2C(=O)c2nc4n(c21)CCCC4)CCCC3	81.4%	82.6%	94.8%	71.3%	-85.7% (active)	-21.7% (active)	-6.6% (active)	-95.6% (active)	6.18% (active)	-13.7% (active)	-97% (active)	30	50.7%	90.6%	-98% (active)	-85.1% (active)	-68% (active)	-67.2% (active)	82.7%
COc1ccc2c(c1)C(=O)c1c-2c(OCCN2CCCCC2)nc2ccc(OC)cc12	11.2%	66.5%	47.3%	28.1%	2.81% (active)	20.9%	32.3%	22.9%	26.2%	1.76% (active)	20.8%	32.3	12%	43.3%	22.1%	20.6%	-52.9% (active)	72.3%	7.82% (active)
COc1cc(-c2cc(C(=O)N3CCN(C(=O)c4ccccc4NCc4cccs4)CC3)nc3cc(-c4ccccc4)nn23)cc(OC)c1OC	31.4%	90.1%	62.3%	90.8%	105%	98.5%	76.4%	70.9%	55.4%	28%	71%	85.1	72.1%	34%	37.9%	60%	70%	81.5%	68.4%
COc1ccc2c(c1)-c1c(c3cc(OC)ccc3n(CCN(C)C)c1=O)C2=O	18.6%	36.7%	25.2%	22.1%	7.07% (active)	37.7%	18.4%	24%	21.9%	-63.4% (active)	-3.22% (active)	32.4	20.3%	21.5%	11.7%	–	-67.9% (active)	41.3%	–
NC1(C(=O)O)CSSC1	43.3%	124%	74%	101%	33.6%	97%	48.5%	9.39% (active)	66.3%	90.7%	40.8%	36.4	15.1%	79.1%	69.9%	97.4%	32.2%	34.8%	111%
Nc1ccc2cc(S(=O)(=O)O)cc(O)c2c1N=Nc1ccc(F)cc1	119%	112%	119%	114%	110%	95.9%	106%	100%	105%	107%	123%	104	115%	91.5%	108%	96%	93.5%	132%	101%
NC1=NC(=O)C(c2ccccc2)(c2ccccc2)S1	90.8%	104%	109%	113%	112%	111%	110%	107%	101%	106%	107%	105	99.4%	103%	110%	98.2%	101%	101%	101%
COc1cc(CNc2ccccc2C(=O)N2CCN(C(=O)c3cc(-c4cc(OC)c(OC)c(OC)c4)n4nc(-c5ccccc5)cc4n3)CC2)cc(OC)c1OC	22.8%	67.8%	35.5%	65%	0.214% (active)	49.4%	37.5%	33%	42.8%	12.9%	33.5%	64.1	35.2%	26.9%	16.5%	27%	35.7%	53%	-0.722% (active)
CC(=O)c1cc(Cl)ccc1O	103%	100%	106%	104%	94.1%	89.1%	110%	106%	98.9%	106%	95.4%	113	107%	91.1%	103%	108%	102%	109%	110%
